Records with an inconclusive call do not appear. Activity calls are given as the source filed them. Rule for the calls, unless noted: active = hit-call score of the fitted dose curve at least 0.9, where 1 is the maximum; inconclusive = response in the unintended direction; inactive = score below 0.9.
How the values were obtained:
[1] = target: Thyroid hormone receptor alpha (Rattus norvegicus) + Thyroid hormone receptor beta (Rattus norvegicus) (UniProt P18113+P63059); experiment: TOX21_TR_LUC_GH3_Antagonist_Followup: Tox21 GH3 Thyroid Hormone Receptor Antagonism Luciferase Follow-Up Assay (AID 2283942)
Outline: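 Luminescence read-out (ONE-Glo, 30 min at room temperature) in GH3 reporter cells challenged with 1.0 nM T3 final. Compounds ran at 92 uM to 5nM over 15 concentrations for 24 h; DMSO served as negative control and baseline.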

THRA (gene 7067) = THRA (gene 7067) (UniProt P10827); experiment: TOX21_TRA_COA_Antagonist_Followup_ratio: Tox21 Thyroid Hormone Receptor alpha Antagonism through Coactivator Recruitment Follow-Up Assay, Ratio (AID 2283953)
Outline: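 We measured antagonism of T3-type coactivator recruitment using a TR-FRET ratio (emission 520 and 495 nm) between a Tb-labelled anti-GST antibody on TRα LBD (2.5 nM) and SRC-2 peptide (200 nM). Activity was scaled between DMSO and T3 wells.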

THRB (gene 7068) = THRB (gene 7068) (UniProt P10828); experiment: TOX21_TRB_BLA_Antagonist_Followup_ratio: Tox21 Thyroid Hormone Receptor beta Antagonism Beta-lactamase (BLA) Follow-Up Assay, Ratio (AID 2283958)
Outline: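 Using charcoal-stripped 2% FBS medium, human TRβ-LBD/GAL4 reporter HEK293T cells received test compounds for 18 h. The endpoint is the cleaved-to-uncleaved substrate ratio (460/530 nm).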

[2] = TOX21_TRB_BLA_Antagonist_Followup_viability: Viability Assessment in the Tox21 Thyroid Hormone Receptor beta Antagonism Beta-lactamase (BLA) Follow-Up Assay (AID 2283961)
Outline: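 TRβ-bla HEK293T (human TRβ LBD fused to GAL4 DBD), 3,000 cells/well, 2% charcoal-stripped FBS, phenol red-free medium; 18 h compound exposure, 37C; CellTiter-Glo 30 min RT; luminescence, loss-of-signal readout.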

[3] = target: Retinoic acid receptor RXR-alpha (Homo sapiens) (UniProt P19793); experiment: TOX21_TR_RXR_BLA_Antagonist_Followup_ratio: Tox21 Thyroid Hormone Receptor beta Retinoid X Receptor alpha (RXRa) Antagonism Beta-lactamase (BLA) Follow-Up Assay, Ratio (AID 2283972)
Outline: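 HEK293T RXRa-bla, 2% charcoal-stripped FBS medium, 16 h compound exposure at 37C, qHTS 11 conc x3. CCF4 FRET ratio ch2/ch1 (460:530), DMSO = baseline, loss-of-signal fit.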

[4] = TOX21_TR_RXR_BLA_Antagonist_Followup_viability: Viability Assessment in the Tox21 Thyroid Hormone Receptor beta Retinoid X Receptor alpha (RXRa) Antagonism Beta-lactamase (BLA) Follow-Up Assay (AID 2283979)
Outline: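 RXRa-bla HEK293T cells (2,500/well, phenol red-free DMEM, 2% charcoal-stripped FBS) were attached 5 h, then exposed to compounds at 11 concentrations in triplicate for 16 h at 37C. Viability measured by CellTiter-Glo ATP luminescence, bidirectional fitting versus DMSO.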

PGR (gene 5241) [5] = target: PGR (gene 5241) (UniProt P06401); experiment: TOX21_PR_BLA_Followup_Agonist_ratio: Tox21 HEK293 Progesterone Receptor (PR) Agonism Beta-lactamase Follow-Up Assay, Ratio (AID 2283933)
Outline: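 Ratio-based beta-lactamase reporter signal after 16 hr compound treatment of PR-UAS-bla HEK293T cells at 37C. Substrate loading lasted 2 hr at room temperature.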

PGR (gene 5241) [6] = target: PGR (gene 5241) (UniProt P06401); experiment: TOX21_PR_BLA_Followup_Antagonist_ratio: Tox21 HEK293 Progesterone Receptor (PR) Antagonism Beta-lactamase Follow-Up Assay, Ratio (AID 2283934);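 note: PR-UAS-bla HEK293T cells stimulated with 1 nM R5020 agonist for 16 hr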
Outline: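 Measured in PR-UAS-bla HEK293T cells co-treated with compound and 1 nM promegestone for 16 hr; beta-lactamase ratio read after 2 h FRET substrate loading, with parallel CellTiter-Glo cytotoxicity.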

[7] = TOX21_PR_BLA_Followup_Agonist_viability: Viability Assessment in the Tox21 HEK293 Progesterone Receptor (PR) Agonism Beta-lactamase Follow-Up Assay (AID 2283935);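 note: signal loss means lower viability so actives are cytotoxic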
Outline: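 Viability is read as CellTiter-Glo luminescence, where loss of signal indicates cytotoxicity. The cells are PR-UAS-bla HEK293T given compounds for 16 hr at 37C and 5% CO2, in the same wells used for the bla readout.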

[8] = TOX21_PR_BLA_Followup_Antagonist_viability: Viability Assessment in the Tox21 HEK293 Progesterone Receptor (PR) Antagonism Beta-lactamase Follow-Up Assay (AID 2283936);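 note: cells exposed to compound with R5020 agonist for 16 h; hits lower the luminescence signal meaning cytotoxicity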
Outline: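 PR-UAS-bla HEK293T cells in medium with 2% charcoal-stripped FBS were treated with compounds plus R5020 for 16 hr at 37C. After the beta-lactamase read, CellTiter-Glo was added to the same wells and luminescence read after 30 min at room temperature.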

PGR (gene 5241) [9] = target: PGR (gene 5241) (UniProt P06401); experiment: TOX21_PR_LUC_Followup_Agonist: Tox21 HEK293 Progesterone Receptor (PR) Agonism Luciferase Follow-Up Assay (AID 2283937; active = hit-call score of the fitted dose curve at least 0.9, where 1 is the maximum; inactive = score below 0.9)
Outline: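 In HEK293 cells stably expressing PR-A with a luciferase reporter, compounds were incubated 16 h at 37C, and induced luminescence was quantified with ONE-Glo, multiplexed with cell viability.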

PGR (gene 5241) [10] = target: PGR (gene 5241) (UniProt P06401); experiment: TOX21_PR_LUC_Followup_Antagonist: Tox21 HEK293 Progesterone Receptor (PR) Antagonism Luciferase Follow-Up Assay (AID 2283938);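 note: curve fitted upward as signal gain over DMSO baseline despite antagonist label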
Outline: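 Cells are grown 5 days in charcoal-stripped-FBS assay medium, plated, left 5 h, then dosed with compound and incubated 16 h. ONE-Glo reagent is added and luminescence read after 30 min.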

[11] = TOX21_PR_LUC_Followup_Agonist_viability: Viability Assessment in the Tox21 HEK293 Progesterone Receptor (PR) Agonism Luciferase Follow-Up Assay (AID 2283941);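 note: loss of signal means cytotoxicity so actives lower viability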
Outline: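 Seeding: HEK293-PR-A-luc, 3,000 cells/well, 5 h at 37C. Treatment: compound in DMSO, 16 h, 37C. Read: CellTiter-Glo ATP luminescence, signal loss taken as lower viability.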

Measured: AC50

PGR (gene 5241), sequence (P06401 whole entry, looked up): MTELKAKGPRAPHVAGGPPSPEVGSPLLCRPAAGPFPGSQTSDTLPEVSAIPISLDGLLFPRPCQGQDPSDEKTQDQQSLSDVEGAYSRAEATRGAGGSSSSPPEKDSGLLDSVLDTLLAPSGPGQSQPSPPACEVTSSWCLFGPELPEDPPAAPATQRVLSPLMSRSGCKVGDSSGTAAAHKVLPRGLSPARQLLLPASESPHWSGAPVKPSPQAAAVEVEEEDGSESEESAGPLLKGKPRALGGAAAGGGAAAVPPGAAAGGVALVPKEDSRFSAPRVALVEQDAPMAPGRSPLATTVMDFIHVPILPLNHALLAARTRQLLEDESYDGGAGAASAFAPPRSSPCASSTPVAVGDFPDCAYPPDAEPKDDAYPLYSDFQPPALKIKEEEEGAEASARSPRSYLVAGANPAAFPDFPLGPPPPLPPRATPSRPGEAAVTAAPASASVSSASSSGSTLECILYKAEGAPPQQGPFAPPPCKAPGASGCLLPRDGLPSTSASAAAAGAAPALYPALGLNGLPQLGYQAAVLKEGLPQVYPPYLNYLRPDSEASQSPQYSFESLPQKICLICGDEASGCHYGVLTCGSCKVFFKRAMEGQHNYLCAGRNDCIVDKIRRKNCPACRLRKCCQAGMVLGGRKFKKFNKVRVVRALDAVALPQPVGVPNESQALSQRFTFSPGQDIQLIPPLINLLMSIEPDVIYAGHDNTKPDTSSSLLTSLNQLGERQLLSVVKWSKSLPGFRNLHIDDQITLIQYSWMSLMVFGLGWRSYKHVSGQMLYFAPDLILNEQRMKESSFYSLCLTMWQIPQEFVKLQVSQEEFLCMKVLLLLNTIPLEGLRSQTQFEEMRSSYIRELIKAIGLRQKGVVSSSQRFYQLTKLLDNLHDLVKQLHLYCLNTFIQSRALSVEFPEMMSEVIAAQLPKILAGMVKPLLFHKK
THRB (gene 7068), sequence (P10828 whole entry, looked up, the tested form may be a part): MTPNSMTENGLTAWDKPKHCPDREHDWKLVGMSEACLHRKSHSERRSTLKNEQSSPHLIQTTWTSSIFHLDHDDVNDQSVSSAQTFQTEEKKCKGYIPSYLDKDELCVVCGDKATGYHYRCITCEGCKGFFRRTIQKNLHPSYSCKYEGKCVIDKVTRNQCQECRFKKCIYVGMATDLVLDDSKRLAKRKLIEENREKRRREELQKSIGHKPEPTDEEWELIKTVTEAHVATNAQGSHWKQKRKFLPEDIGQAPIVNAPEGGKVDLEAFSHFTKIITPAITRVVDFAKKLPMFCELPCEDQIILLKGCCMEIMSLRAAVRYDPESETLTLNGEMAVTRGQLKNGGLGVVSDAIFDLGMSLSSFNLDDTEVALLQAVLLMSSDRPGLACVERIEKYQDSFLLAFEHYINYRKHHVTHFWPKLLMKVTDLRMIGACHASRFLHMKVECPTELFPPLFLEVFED
THRA (gene 7067), sequence (P10827 whole entry, looked up, the tested form may be a part): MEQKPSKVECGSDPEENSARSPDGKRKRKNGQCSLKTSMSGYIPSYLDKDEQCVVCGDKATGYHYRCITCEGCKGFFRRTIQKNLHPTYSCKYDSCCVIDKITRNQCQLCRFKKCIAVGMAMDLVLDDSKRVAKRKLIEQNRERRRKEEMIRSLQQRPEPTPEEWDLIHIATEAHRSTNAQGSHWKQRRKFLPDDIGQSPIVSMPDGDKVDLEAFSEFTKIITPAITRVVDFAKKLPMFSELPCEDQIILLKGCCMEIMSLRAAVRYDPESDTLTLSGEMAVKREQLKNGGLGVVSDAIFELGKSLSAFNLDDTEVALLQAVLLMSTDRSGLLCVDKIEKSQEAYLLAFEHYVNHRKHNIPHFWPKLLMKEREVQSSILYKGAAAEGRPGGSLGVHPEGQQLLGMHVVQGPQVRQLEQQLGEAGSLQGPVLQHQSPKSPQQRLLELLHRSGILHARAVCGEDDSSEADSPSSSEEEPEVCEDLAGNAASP
Retinoic acid receptor RXR-alpha (Homo sapiens), sequence (P19793 whole entry, looked up): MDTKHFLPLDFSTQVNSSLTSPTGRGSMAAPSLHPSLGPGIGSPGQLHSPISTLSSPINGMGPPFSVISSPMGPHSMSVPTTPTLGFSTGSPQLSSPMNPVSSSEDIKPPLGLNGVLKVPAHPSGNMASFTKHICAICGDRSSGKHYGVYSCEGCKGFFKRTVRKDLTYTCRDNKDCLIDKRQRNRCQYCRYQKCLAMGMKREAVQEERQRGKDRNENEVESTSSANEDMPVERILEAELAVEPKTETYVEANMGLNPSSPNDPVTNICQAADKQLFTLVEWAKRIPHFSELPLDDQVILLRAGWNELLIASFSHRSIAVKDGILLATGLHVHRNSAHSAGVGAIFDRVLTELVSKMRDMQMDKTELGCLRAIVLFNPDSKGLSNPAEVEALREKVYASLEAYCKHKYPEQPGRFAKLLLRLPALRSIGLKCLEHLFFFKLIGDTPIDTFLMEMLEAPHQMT

O=C1c2ccccc2-c2n[nH]c3cccc1c23
inactive: [1] | THRA (gene 7067) | THRB (gene 7068) | [2] | [3] | [4]

C[C@@H]1CC(=O)NN=C1c1ccc(NN=C(C#N)C#N)cc1
active: PGR (gene 5241) [6] 17.3 µM | PGR (gene 5241) [10] 3.22 µM
inactive: PGR (gene 5241) [5] | [7] | [8] | PGR (gene 5241) [9] | [11]

O=c1[nH]c(=O)n([C@H]2C[C@H](O)[C@@H](CO)O2)cc1C(F)(F)F
inactive: [1] | THRB (gene 7068) | [2] | [4]

Source: PubChem BioAssay (EPA / NIEHS)
